Where two headings read alike, the source gives them in different places.

The subject of one assay is RAB5C. More on the design: species or system human, MV4-11 + K-562 + COLO205 + SK-N-BE2 + OVCAR-8. To be noted: read-out: apparent Kd; compound concentrations: 100 nM and 1000 nM (sheet 'Samples'), CATDS: 1; n = 1.
The next assay has as its system PRKCZ. More on the design: species or system human, MV4-11 + K-562 + COLO205 + SK-N-BE2 + OVCAR-8. To be noted: read-out: apparent Kd; compound concentrations:100 nM and 1000 nM (sheet 'Samples'); n = 1.
Assay [1] has as its system PTK2. More on the design: species or system human, MV4-11 + K-562 + COLO205 + SK-N-BE2 + OVCAR-8. To be noted: read-out: apparent Kd; compound concentrations: 100 nM and 1000 nM (sheet 'Samples'), CATDS: 1; n = 1.
The subject of assay [2] is PRKCQ. More on the design: species or system human, MV4-11 + K-562 + COLO205 + SK-N-BE2 + OVCAR-8. To be noted: read-out: apparent Kd; compound concentrations: 100 nM and 1000 nM (sheet 'Samples'), CATDS: 1; n = 1.
Another assay concerns BCR. To be noted: read-out: apparent Kd; compound concentrations:100 nM and 1000 nM (sheet 'Lestaurtinib' of Supplementary Table 1),run:Lestaurtinib_02487_R1,Plate:MR012; n = 1.
The subject of the next assay is BUB1. To be noted: read-out: apparent Kd; compound concentrations:100 nM and 1000 nM (sheet 'Lestaurtinib' of Supplementary Table 1),run:Lestaurtinib_02487_R1,Plate:MR012; n = 1.
In the next assay the test system is T1, DJA1.
T1 construct: gene DNAJA1
To be noted: read-out: apparent Kd; compound concentrations:100 nM and 1000 nM (sheet 'Lestaurtinib' of Supplementary Table 1),run:Lestaurtinib_02482_R2,Plate:MR011; n = 1.

For a further assay, the system named is PIK3CG. To be noted: read-out: apparent Kd; compound concentrations:100 nM and 1000 nM (sheet 'Lestaurtinib' of Supplementary Table 1),run:Lestaurtinib_02487_R1,Plate:MR012; n = 1.
The subject of another assay is PIM1. The conditions noted are these: read-out: apparent Kd; compound concentrations:100 nM and 1000 nM (sheet 'Lestaurtinib' of Supplementary Table 1),run:Lestaurtinib_02487_R1,Plate:MR012; n = 1.
Another assay relates to PIP4K2C. To be noted: read-out: apparent Kd; compound concentrations:100 nM and 1000 nM (sheet 'Lestaurtinib' of Supplementary Table 1),run:Lestaurtinib_02487_R1,Plate:MR012; n = 1.
For the next assay, the system named is PKN3. To be noted: read-out: apparent Kd; compound concentrations:100 nM and 1000 nM (sheet 'Lestaurtinib' of Supplementary Table 1),run:Lestaurtinib_02487_R1,Plate:MR012; n = 1.
Assay [3] relates to PRKCQ. To be noted: read-out: apparent Kd; compound concentrations:100 nM and 1000 nM (sheet 'Lestaurtinib' of Supplementary Table 1),run:Lestaurtinib_02487_R1,Plate:MR012; n = 1.
The test system of assay [4] is PTK2. To be noted: read-out: apparent Kd; compound concentrations:100 nM and 1000 nM (sheet 'Lestaurtinib' of Supplementary Table 1),run:Lestaurtinib_02487_R1,Plate:MR012; n = 1.
The test system of a further assay is PTK6. The conditions noted are these: read-out: apparent Kd; compound concentrations:100 nM and 1000 nM (sheet 'Lestaurtinib' of Supplementary Table 1),run:Lestaurtinib_02487_R1,Plate:MR012; n = 1.
Another assay has as its system RIPK2. The conditions noted are these: read-out: apparent Kd; compound concentrations:100 nM and 1000 nM (sheet 'Lestaurtinib' of Supplementary Table 1),run:Lestaurtinib_02487_R1,Plate:MR012; n = 1.
The subject of the next assay is RPS6KA1. The conditions noted are these: read-out: apparent Kd; compound concentrations:100 nM and 1000 nM (sheet 'Lestaurtinib' of Supplementary Table 1),run:Lestaurtinib_02487_R1,Plate:MR012; n = 1.
In another assay the test system is SRC. To be noted: read-out: apparent Kd; compound concentrations:100 nM and 1000 nM (sheet 'Lestaurtinib' of Supplementary Table 1),run:Lestaurtinib_02487_R1,Plate:MR012; n = 1.
In another assay the test system is TAOK1. To be noted: read-out: apparent Kd; compound concentrations:100 nM and 1000 nM (sheet 'Lestaurtinib' of Supplementary Table 1),run:Lestaurtinib_02487_R1,Plate:MR012; n = 1.
The next assay concerns TEC. To be noted: read-out: apparent Kd; compound concentrations:100 nM and 1000 nM (sheet 'Lestaurtinib' of Supplementary Table 1),run:Lestaurtinib_02487_R1,Plate:MR012; n = 1.
A further assay relates to ULK1. The conditions noted are these: read-out: apparent Kd; compound concentrations:100 nM and 1000 nM (sheet 'Lestaurtinib' of Supplementary Table 1),run:Lestaurtinib_02487_R1,Plate:MR012; n = 1.

For the compound `Fc1ccc(-c2c(-c3ccncc3)n(CCN3CCOCC3)c3cccnc23)cc1` [RO1154507-000], the potency estimated from few doses in the assay with RAB5C was 223 nM.

For `O=C(Nc1n[nH]c2cc(-c3cccs3)ccc12)C1CC1` [SB-731284], the potency estimated from few doses in the assay with PRKCZ is 1850 nM.

For `COc1cc2c(cc1Nc1nc(Nc3cccc(F)c3C(N)=O)c3cc[nH]c3n1)N(C(=O)CN1CCN(C(C)C)CC1)CC2` [GSK1751853A], the potency estimated from few doses with PTK2 [1] was 1210 nM.

For the compound `CO/N=C(\c1ccccc1)c1cnn(-c2ccccc2)c1N` [RO1163374-000], the potency estimated from few doses in the assay on PRKCQ [2] is 2210 nM.

With Lestaurtinib, the potency estimated from few doses in the assay with BCR was 314 nM; in the assay with BUB1 it was 854 nM; with DJA1, 1330 nM; in the assay on PIK3CG, 1570 nM; in the assay with PIM1, 860 nM; in the assay with PIP4K2C it was 86.5 nM. Besides, the potency estimated from few doses in the assay on PKN3 is 755 nM; with PRKCQ [3], 2170 nM; with PTK2 [4], 345 nM; with PTK6, 533 nM; in the assay on RIPK2, 810 nM; in the assay with RPS6KA1, 1820 nM. The potency estimated from few doses is 618 nM with SRC, 1530 nM in the assay on TAOK1, 895 nM in the assay with TEC and 549 nM in the assay with ULK1.

The values above are taken from publication PMC11062922 (Nature Chemical Biology, 2023).
